The nature of this assay: OPRM1-OPRD1 heterodimerization promoters, counter-screen for HTR5A agonist project, cell-based, luminescence (AID 504913). Conditions: U2OS counter-screen cells, complementation luminescence, 3 h; at 9.3 µM; stronger effect = higher value. (A counterscreen serves to expose hits that act by an unwanted route or on another target.)

The values that follow come from PubChem BioAssay AID504913 (The Scripps Research Institute Molecular Screening Center, 2011).

This is one part of the list. A number with no mark means an inactive call. Rule as the data show it: active = activation above about 18%; inactive = the rest.

Turning to `CCCCCCCCCCCCn1ccc(=N)cc1`, the activation is 2.92%.
